A number with no mark means an inactive call. No rule for the calls is given here.

This test in a line: inhibitors of hydroxyurea-induced Chk1 phosphorylation, primary screen, imaging, HeLa, phospho-Chk1 antibody, percent positive cells (AID 1186). Particulars: hydroxyurea-induced phospho-Chk1 immunofluorescence imaging, higher = more signal.
In the case of `O=C(O)[C@@H]1[C@@H]2C(=O)N(c3ccccc3)C(=O)[C@@H]2C[C@@H]1Sc1ccccc1`, the z-score was 0.701.
In the case of `CCOC(=O)C1=CC[C@@H](c2ccccc2F)N(S(=O)(=O)c2ccc(C)cc2)[C@H]1c1ccccc1` it was 0.0286; in that of `C=CCN1Cc2ccccc2[C@@H]2OC(c3ccc(OCCCO)cc3)=N[C@]2(CC=C)C1=O`, -0.675; in that of `O=C(NCCN1CCOCC1)[C@@H]1c2ccccc2C(=O)N(C2Cc3ccccc3C2)[C@H]1c1ccc(CO)cc1`, -0.61.
On to `C=CCC(OC(C)=O)[C@@H]1[C@@H](N(Cc2cccc3ccccc23)C(=O)Cc2ccc(OC)cc2)c2cc(OCCCO)ccc2N1C(=O)c1ccc(-c2ccccc2)cc1` (stereo partly specified), for which the z-score was 0.577.
On to `CC(C)[Si](C#CCCCC#N)(O[C@H](c1ccccc1)c1cn(Cc2ccccc2)nn1)C(C)C`, for which the z-score was -0.727.
In the case of `NCCCCCCNC(=O)[C@@H]1C[C@@H]2C(=O)N[C@@H](CCCCN)C(=O)N2[C@@H]1c1ccc(O)cc1`, the z-score was -0.546.
Next, `CCN(CC)c1ccc(N2CC=CC34O[C@@H]5/C=C\CCCOC(=O)C5[C@H]3C(=O)N(C(C)CO)[C@@H]4C2=O)cc1` (stereo partly specified): 0.296.
Consider `CC(C)N1C(=O)C[C@@](C(=O)O)(c2ccc([N+](=O)[O-])cc2)[C@H]1c1ccc(CO)cc1`, for which the z-score is -0.198.
Turning to `CN(C)C(=O)[C@@]1(Cc2ccccc2)N=C(c2ccc(OCCCO)cc2)O[C@H]1c1ccccc1`, the z-score is -0.499.
Next, `Cc1ccc(S[C@]2(C(=O)NC(C)C)CC(=O)N(Cc3cc(C(F)(F)F)cc(C(F)(F)F)c3)[C@@H]2c2ccc(CO)cc2)cc1`: 0.0619; `COCC(=C=CC[C@H](O)c1ccc(CO)o1)CCO`: 0.625; `CCCCCN1CC=CC23O[C@@H]4/C=C\CCCOC(=O)C4[C@H]2C(=O)N(C(C)CO)[C@@H]3C1=O` (stereo partly specified): -0.107.
Next, `COc1ccc([Si](C)(C)[C@@H]2[C@@H](CCO)O[C@]3(C(=O)N(Cc4cccc(NC(=O)[C@H](C)O)c4)c4ccccc43)[C@H]2C)cc1`: 0.214.
For `Cc1ccc(S[C@]2(C(=O)NCc3ccccc3)CC(=O)N(C3CCCCC3)[C@@H]2c2ccc(CO)cc2I)cc1`, the z-score was 0.355.
In the case of `CC(C)c1ccc(NN2C(C(O)c3ccc(F)cc3)C=CC3C(=O)N(c4ccccc4)C(=O)C32)cc1` (stereo unspecified) it was 0.51; in that of `COC(=O)[C@@]1(Cc2ccccc2)[C@H]2c3cc(C(=O)N4CCCC4)n(CCc4ccccn4)c3C[C@H]2CN1C(=O)c1ccccc1`, 0.249; in that of `CCCN1C(=O)[C@]2(Cc3ccccc31)N=C(c1ccc(OCCCO)cc1)O[C@@H]2c1ccccc1`, 0.0183.
As to `O=C1[C@H]2C=C(I)[C@H](C[C@@H]2OCCOCCO)[C@@]12CO2`, the z-score was 0.363.
Next, `CCCCCCc1nc(Cc2cc(OC)c(OC)c(OC)c2)cc2c1[Si](C(C)C)(C(C)C)OC2`: -1.16; `COC(=O)C(CC#Cc1ccc2c(c1)[C@]1(C(=O)N2)[C@H](c2ccc(O)cc2)N2[C@H](c3ccccc3)[C@H](c3ccccc3)OC(=O)[C@H]2[C@@H]1C(=O)NC[C@H](O)c1ccccc1)C(=O)OC`: -0.0427; `COCCOC(=O)N1C(=O)[C@@]2(c3cc(C#CC4=CCCCC4)ccc31)[C@H](c1ccccc1OCCO)N1[C@H](c3ccccc3)[C@H](c3ccccc3)OC(=O)[C@H]1[C@@H]2C(=O)N1CCN(c2ncccn2)CC1`: -0.333.
In the case of `O[C@@H](Cc1ccccc1)[C@@H](/C=C/C1CC1)N(CC#Cc1ccccc1)Cc1ccccc1Br` it was -0.36.
Next, `COc1cc2c(cc1O)C=[N+](Cc1sc3ccccc3c1Cl)CC2`: 0.399; `COc1ccc(C#Cc2ccc3c(c2)[C@]2(C(=O)N3)[C@H](C(=O)O)[C@H]3C(=O)O[C@H](c4ccccc4)[C@H](c4ccccc4)N3[C@@H]2c2ccc(O)cc2)cc1`: -0.366.
In the case of `Cn1cccc1C(O)C1C=CC2C(=O)N(c3ccccc3)C(=O)C2N1Nc1ccccc1` (stereo unspecified), the z-score is 0.121.
Next, `Cc1ccc(F)cc1S(=O)(=O)N[C@@H]1CCN(Cc2ccc(Br)cc2)C1`: 0.0663; `CC1CC/C=C\[C@H]2OC34C=CCN(Cc5ccccc5)C(=O)[C@H]3N(C(CO)C(C)C)C(=O)[C@@H]4C2C(=O)O1` (stereo partly specified): -0.0785.
Next, `CCOC(=O)C1=C[C@@H](C(C)C)N(S(=O)(=O)c2ccc(C)cc2)[C@H]1c1ccc(C(F)(F)F)cc1`: 0.389; `COCCCNC(=O)[C@@]1(Sc2ccc(C)cc2)CC(=O)N(C2Cc3ccccc3C2)[C@@H]1c1ccc(CO)cc1`: -0.0691; `C[N+](C)(C)CCCC[C@@H]1NC(=O)[C@@H]2C[C@H](C(=O)NCCCCCCN)[C@H](c3cccc(OCCO)c3)N2C1=O`: -0.529.
With `C=CCC(OC(C)=O)[C@@H]1[C@@H](N(Cc2ccc(-c3ccccc3)cc2)C(=O)c2ccc(-c3ccccc3)cc2)c2cc(OCCCO)ccc2N1C(=O)c1ccc2ccccc2c1` (stereo partly specified), the z-score is 0.215.
`CC1CC/C=C\[C@H]2OC34C=CCN(C(C)C)C(=O)[C@H]3N(CCO)C(=O)[C@@H]4C2C(=O)O1` (stereo partly specified): the z-score is 0.147.
In the case of `CCCNC(=O)[C@@H]1c2ccccc2C(=O)N(Cc2ccc(OC(F)(F)F)cc2)[C@H]1c1ccc(CO)cc1` it was -0.615; in that of `CC(C)NC(=O)[C@@]1(C)c2ccccc2C(=O)N(Cc2ccc(OC(F)(F)F)cc2)[C@H]1c1ccc(CO)cc1`, -0.0939; in that of `COc1ccc(CCNC(=O)[C@@]2(Cc3ccccc3I)c3ccccc3C(=O)N(C3CCCCC3)[C@H]2c2ccc(CO)cc2)cc1`, -0.312.

The values above are taken from PubChem BioAssay.
